biological target: Fibroblast growth factor 10 (Homo sapiens) (UniProt O15520); assay: compounds binding fibroblast growth factor 10 – biochemical, small-molecule microarray, 635 nm fluorescence, primary screen (AID 1102); conditions: FGF10 binding, fluorescence 635 nm, higher = more signal
Sequence (O15520 whole entry, looked up): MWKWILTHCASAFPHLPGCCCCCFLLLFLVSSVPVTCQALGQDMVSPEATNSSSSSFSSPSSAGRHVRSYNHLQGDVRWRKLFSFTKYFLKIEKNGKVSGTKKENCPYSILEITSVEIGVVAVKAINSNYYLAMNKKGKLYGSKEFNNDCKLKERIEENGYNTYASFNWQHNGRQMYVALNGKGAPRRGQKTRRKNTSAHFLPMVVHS

Q: For `CCOC(=O)C[C@H]1[C@H](OC(=O)c2ccccc2-c2ccccc2)[C@@H](NC(=O)c2ccccc2)c2cc(OCCCO)ccc2N1C(=O)Cc1ccc(OC)cc1`, which composite z-score is on record?
A: 0.0268

Q: With `C=CCC(OC(C)=O)[C@@H]1[C@@H](N(Cc2ccc(-c3cccc(C(F)(F)F)c3)o2)C(=O)c2cccc3ccccc23)c2cc(OCCCO)ccc2N1C(=O)c1ccc(-c2ccccc2)cc1` (stereo partly specified) as the molecule, how does the composite z-score read?
A: 0.192

Q: `C[C@H]1ON(c2ccccc2)[C@@H](c2ccccc2)[C@@H]1C(=O)N1C(=O)OC[C@@H]1c1ccccc1` was tested. Which composite z-score did it give?
A: 0.675

Q: With `COCCOC(=O)N1C(=O)[C@@]2(c3cc(C#CCNC(N)=O)ccc31)[C@H](C(N)=O)[C@H]1C(=O)O[C@H](c3ccccc3)[C@H](c3ccccc3)N1[C@@H]2c1ccc(OCCO)cc1` as the molecule, how does the composite z-score read?
A: 0.535

Q: `CCCC=C(CCC)[C@@H](NS(=O)(=O)c1cccc2cccnc12)c1ccc(C(=O)OC)cc1` was tested. Which composite z-score did it give?
A: 1.58

Q: `CCOC(=O)C1=CC[C@@H](c2ccccc2)N(S(=O)(=O)c2ccc(C)cc2)[C@H]1C=C(C)C` was tested. Which composite z-score did it give?
A: 1.02

Q: `C#CCNS(=O)(=O)N(C)C` was tested. Which composite z-score did it give?
A: 0.296

Q: Which composite z-score does the source give for `O=C1O[C@H](c2ccccc2)[C@H](c2ccccc2)N2[C@H]1[C@@H](C(=O)N1CCN(c3ncccn3)CC1)[C@]1(C(=O)Nc3ccc(C#CCCO)cc31)[C@H]2c1ccc(OCCO)cc1` here?
A: 1.11

Q: For `COCCOC(=O)N1C(=O)[C@@]2(c3cc(C#CC4(O)CCCCCC4)ccc31)[C@H](C(=O)N1CCN(c3ncccn3)CC1)[C@H]1C(=O)O[C@H](c3ccccc3)[C@H](c3ccccc3)N1[C@@H]2c1ccc(O)cc1`, which composite z-score is on record?
A: 0.45

Q: `Cc1cc(C)c(C(O)C2C=CC3C(=O)N(c4ccccc4)C(=O)C3N2Nc2ccc([N+](=O)[O-])cc2)c(C)c1` (stereo unspecified) was tested. Which composite z-score did it give?
A: 0.693

Q: `Cc1ccc(S[C@]2(C(=O)O)CC(=O)N(C3CCCCC3)[C@@H]2c2ccc(CO)cc2)cc1` was tested. Which composite z-score did it give?
A: -0.256

Q: `CCOc1cc(C(O)C2C=CC3C(=O)NC(=O)C3N2Nc2ccccn2)ccc1O` (stereo unspecified) was tested. Which composite z-score did it give?
A: 0.592

Q: Which composite z-score does the source give for `CC(=O)NCCCC[C@@H]1NC(=O)[C@@H]2C[C@H](C(=O)NCCCC[N+](C)(C)C)[C@H](c3cccc(OCCO)c3)N2C1=O` here?
A: 0.766

Q: How did the composite z-score turn out when `COc1ccc([Si](C)(C)[C@@H]2[C@@H](CC(=O)N(CCO)Cc3ccccc3)O[C@]3(C(=O)N(Cc4ccc(N5CCOC5=O)cc4)c4ccccc43)[C@H]2C)cc1` was run?
A: 0.472

Q: Which composite z-score does the source give for `COC(=O)[C@]1(Cc2ccccc2CN=[N+]=[N-])N=C(c2ccc(OCCCO)cc2)O[C@@H]1c1ccccc1CN=[N+]=[N-]` here?
A: 0.468

Q: Which composite z-score does the source give for `CN(C)C(=O)[C@]1(Cc2ccccc2N=[N+]=[N-])N=C(c2ccc(OCCCO)cc2)O[C@@H]1c1ccccc1CN=[N+]=[N-]` here?
A: 1.38

Q: How did the composite z-score turn out when `CC(C)(C)OC(=O)CC[C@@]1(C(=O)N2CCCCC2)N=C(c2ccc(OCCCO)cc2)O[C@@H]1c1ccccc1CN=[N+]=[N-]` was run?
A: 0.56

Q: `CCN(CC)c1ccc(N2CC=CC34O[C@@H]5/C=C\CCCOC(=O)C5[C@H]3C(=O)N(CCCCCO)[C@@H]4C2=O)cc1` (stereo partly specified) was tested. Which composite z-score did it give?
A: -1.47

Q: With `[N-]=[N+]=Nc1ccccc1C[C@]1(C(=O)NCCN2CCOCC2)N=C(c2ccc(OCCCO)cc2)O[C@H]1c1ccccc1N=[N+]=[N-]` as the molecule, how does the composite z-score read?
A: 1.47

Q: `COC(=O)[C@]1(Cc2ccccc2CN=[N+]=[N-])N=C(c2ccc(OCCCO)cc2)O[C@@H]1c1ccccc1` was tested. Which composite z-score did it give?
A: -1.34

Q: How did the composite z-score turn out when `COCCOC(=O)N1C(=O)[C@@]2(c3cc(C#Cc4ccc(OC)cc4)ccc31)[C@H](C(=O)N1CCc3cc(OC)c(OC)cc3C1)[C@H]1C(=O)O[C@H](c3ccccc3)[C@H](c3ccccc3)N1[C@@H]2c1ccc(O)cc1` was run?
A: 1.06

Q: `COCCOC(=O)N1C(=O)[C@@]2(c3cc(C#CCCO)ccc31)[C@H](C(=O)NC[C@H](O)c1ccccc1)[C@H]1C(=O)O[C@H](c3ccccc3)[C@H](c3ccccc3)N1[C@@H]2c1ccccc1OCCO` was tested. Which composite z-score did it give?
A: 1.32

Q: Which composite z-score does the source give for `COc1ccccc1CN1C(=O)c2ccccc2[C@@H](C(=O)NCC(C)C)[C@@H]1c1ccc(CO)cc1` here?
A: 0.773

Q: `C=CCN1C(=O)[C@@]2(O[C@@H](CCn3cc([C@H](O)c4ccccc4)nn3)[C@H]([Si](C)(C)c3ccc(OC)cc3)[C@H]2C)c2cc(NC(=O)c3ccc(OC)cc3)ccc21` was tested. Which composite z-score did it give?
A: -0.0229

Q: How did the composite z-score turn out when `O=C(O)[C@]1(CCS(=O)(=O)c2ccccc2)N=C(c2ccc(OCCCO)cc2)O[C@@H]1c1ccccc1` was run?
A: 0.216

Q: `CN(C)CCCN1C(=O)[C@@]2(Cc3ccccc31)c1ccccc1C(=O)N(Cc1ccccc1)[C@H]2c1ccc(CO)cc1` was tested. Which composite z-score did it give?
A: -0.622
